Results taken from PubChem BioAssay AID1159580 (chemical genetic matrix, 2015).
Values joined by “and” are separate entries in the source; they are usually repeats but may differ in a detail not shown here. Equal values may be shown once. Hit rate of the full screen: of about 5,500 compounds, about 2,000 (36%) were called active. About 18% were inconclusive and are not listed. No stated cut-off is given here; in the data, active means normalized growth mostly below about 0.91 (no sharp cut-off); inconclusive means no clear call, values can overlap the other calls; inactive means mostly above about 0.92. Some of the results follow.

Assay: chemical genetic growth profiling, strain panel (AID 1159580);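 further: tested at 20 µM; growth read once vehicle control cultures reached saturation at 30 °C; 1 = growth at the plate median or of vehicle wells; lower values mean less growth of the strain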
Details: S. cerevisiae deletion strains, growth OD

Measured: normalized growth

CC(=O)Oc1ccc2c(c1OC(C)=O)OCC1(O)Cc3c(cc(OC(C)=O)c(OC(C)=O)c3OC(C)=O)C21 (configuration not stated)
inactive: locus YAL013W, strain DEP1, active compounds read low 1.02 | locus YAL021C, strain ccr4, active compounds read low 0.948 | locus YAL026C, strain drs2, active compounds read low 1.03 | locus YAL030W, strain snc1, active compounds read low 1.01 | locus YBL061C, strain skt5, active compounds read low 1.01 | locus YBR009C, strain hhf1, active compounds read low 1.01 | locus YBR021W, strain FUR4, active compounds read low 1.02 | locus YBR023C, strain chs3, active compounds read low 0.988 | locus YBR171W, strain sec66, active compounds read low 1.02 | locus YBR229C, strain ROT2, active compounds read low 1.01 | locus YBR231C, strain swc5, active compounds read low 0.975 | locus YBR279W, strain paf1, active compounds read low 0.99 | locus YCL011C, strain gbp2, active compounds read low 0.997 | locus YCL016C, strain dcc1, active compounds read low 0.982 | locus YCL029C, strain bik1, active compounds read low 0.978 | locus YCL061C, strain MRC1, active compounds read low 1 | locus YCL069W, strain vba3, active compounds read low 1.03 | locus YCR088W, strain abp1, active compounds read low 1.02 | locus YDL005C, strain med2, active compounds read low 1.01 | locus YDL035C, strain GPR1, active compounds read low 1.01 | locus YDL040C, strain nat1, active compounds read low 1.01 | locus YDL074C, strain BRE1, active compounds read low 0.973 | locus YDL101C, strain DUN1, active compounds read low 0.943 | locus YDL134C, strain PPH21, active compounds read low 0.997 | locus YDL185W, strain tfp1, active compounds read low 0.955 | locus YDL192W, strain arf1, active compounds read low 1.01 | locus YDR001C, strain nth1, active compounds read low 1.02 | locus YDR069C, strain doa4, active compounds read low 0.969 | locus YDR101C, strain arx1, active compounds read low 1.04 | locus YDR137W, strain rgp1, active compounds read low 1 | locus YDR159W, strain sac3, active compounds read low 1.06 | locus YDR162C, strain NBP2, active compounds read low 0.948 | locus YDR195W, strain ref2 1.01 | locus YDR297W, strain sur2, active compounds read low 1 | locus YDR318W, strain mcm21, active compounds read low 1.02 | locus YDR334W, strain swr1, active compounds read low 1.02 | locus YDR335W, strain msn5, active compounds read low 0.998 | locus YDR388W, active compounds read low 0.996 | locus YDR392W, strain spt3, active compounds read low 0.923 | locus YDR502C, strain sam2, active compounds read low 1 | locus YEL003W, strain gim4, active compounds read low 1 | locus YEL037C, strain rad23, active compounds read low 1.01 | locus YEL061C, strain CIN8 (second series), active compounds read low 1.01 | locus YER015W, strain faa2, active compounds read low 0.974 | locus YER016W, strain bim1, active compounds read low 1.02 | locus YER110C, active compounds read low 0.991 | locus YER111C, strain swi4, active compounds read low 0.999 | locus YER155C, strain BEM2 (second series), active compounds read low 1.02 | locus YER155C, strain BEM2, active compounds read low 1.02 | locus YER167W, strain BCK2, active compounds read low 1.01 | locus YFR010W, strain ubp6, active compounds read low 1.02 | locus YGL078C, strain dbp3, active compounds read low 0.983 | locus YGL086W, strain mad1, active compounds read low 0.986 | locus YGL167C, strain pmr1, active compounds read low 0.995 | locus YGL173C, strain kem1, active compounds read low 1.02 | locus YGL227W, strain vid30, active compounds read low 1.02 | locus YGL240W, strain doc1, active compounds read low 1.07 | locus YGL248W, strain PDE1, active compounds read low 0.965 | locus YGL253W, strain hxk2, active compounds read low 1.04 | locus YGR135W, strain pre9, active compounds read low 0.949 | locus YGR229C, strain SMI1, active compounds read low 1.07 | locus YGR252W, strain gcn5, active compounds read low 1.11 | locus YHR013C, strain ard1, active compounds read low 0.981 | locus YHR027C, strain rpn1, active compounds read low 1 | locus YHR030C, strain SLT2, active compounds read low 1.01 and 1.06 | locus YHR079C, strain IRE1 (second series), active compounds read low 0.987 | locus YHR079C, strain IRE1, active compounds read low 1.08 | locus YHR094C, strain hxt1, active compounds read low 1 | locus YHR129C, strain ARP1, active compounds read low 1.01 | locus YHR142W, strain chs7, active compounds read low 1 | locus YHR200W, strain rpn10, active compounds read low 0.983 | locus YIL066C, strain RNR3, active compounds read low 0.97 | locus YIL073C, strain SPO22, active compounds read low 0.794 | locus YIL125W, strain kgd1, active compounds read low 0.993 | locus YIR030C, strain dcg1, active compounds read low 0.986 | locus YJL092W, strain hpr5, active compounds read low 1.01 | locus YJL095W, strain BCK1 (second series), active compounds read low 1 | locus YJL095W, strain BCK1, active compounds read low 0.947 and 1.06 | locus YJL115W, strain asf1, active compounds read low 1.01 | locus YJL129C, strain trk1, active compounds read low 1.03 | locus YJL134W, strain LCB3, active compounds read low 1 | locus YJL154C, strain vps35, active compounds read low 1.01 | locus YJL164C, strain tpk1, active compounds read low 0.98 | locus YJL166W, strain qcr8, active compounds read low 1.01 | locus YJL168C, strain set2, active compounds read low 0.997 | locus YJL187C, strain SWE1 (second series), active compounds read low 0.873 | locus YJL187C, strain SWE1, active compounds read low 0.988 | locus YJR066W, strain TOR1, active compounds read low 1.04 | locus YKL009W, strain mrt4, active compounds read low 0.973 | locus YKL068W, active compounds read low 0.994 | locus YKL085W, strain MDH1 (second series), active compounds read low 0.976 | locus YKL085W, strain MDH1, active compounds read low 0.976 | locus YKL160W, strain elf1, active compounds read low 0.983 | locus YKL190W, strain CNB1, active compounds read low 0.987 | locus YKR001C, strain vps1, active compounds read low 1.04 | locus YKR026C, strain gcn3, active compounds read low 1.02 | locus YKR091W, strain srl3, active compounds read low 1.01 | locus YLL001W, strain dnm1, active compounds read low 0.978 | locus YLL026W, active compounds read low 1.01 | locus YLL041C, strain sdh2, active compounds read low 1.02 | locus YLR027C, strain aat2, active compounds read low 1.01 | locus YLR039C, strain RIC1, active compounds read low 1.06 | locus YLR058C, strain SHM2, active compounds read low 0.898 | locus YLR102C, strain apc9, active compounds read low 0.981 | locus YLR113W, strain HOG1, active compounds read low 1.04 | locus YLR221C, strain rsa3, active compounds read low 1.03 | locus YLR258W, strain gsy2, active compounds read low 1 | locus YLR262C, strain YPT6 (second series), active compounds read low 1 | locus YLR268W, strain sec22, active compounds read low 1.01 | locus YLR320W, strain mms22, active compounds read low 1.03 | locus YLR330W, strain CHS5, active compounds read low 1.02 | locus YLR342W, strain FKS1, active compounds read low 1 | locus YLR357W, strain rsc2, active compounds read low 1 | locus YLR370C, strain arc18, active compounds read low 1.01 | locus YLR371W, strain rom2, active compounds read low 0.997 | locus YLR384C, strain iki3, active compounds read low 1.01 | locus YLR418C, strain cdc73, active compounds read low 1.02 | locus YML016C, strain PPZ1, active compounds read low 0.972 | locus YML032C, strain rad52, active compounds read low 1 | locus YML120C, strain ndi1, active compounds read low 0.983 | locus YML124C, strain tub3, active compounds read low 0.988 | locus YMR058W, strain fet3, active compounds read low 1.02 | locus YMR078C, strain ctf18, active compounds read low 0.994 | locus YMR125W, strain sto1, active compounds read low 0.989 | locus YMR129W, active compounds read low 1.01 | locus YMR205C, strain PFK2, active compounds read low 0.974 | locus YMR223W, strain ubp8, active compounds read low 0.995 | locus YMR231W, strain pep5, active compounds read low 1.01 | locus YMR263W, strain SAP30, active compounds read low 1.01 | locus YMR307W, strain GAS1, active compounds read low 1.06 | locus YNL067W, strain RPL9B, active compounds read low 1.02 | locus YNL071W, strain lat1, active compounds read low 1 | locus YNL183C, strain NPR1, active compounds read low 1.03 | locus YNL209W, strain ssb2, active compounds read low 0.973 | locus YNL233W, strain BNI4, active compounds read low 1 | locus YNL248C, strain rpa49, active compounds read low 1.04 | locus YNL250W, strain rad50, active compounds read low 0.925 | locus YNL271C, strain bni1, active compounds read low 0.976 | locus YNL298W, strain CLA4, active compounds read low 1.01 | locus YNL307C, strain MCK1, active compounds read low 0.998 | locus YNL322C, strain KRE1 (second series), active compounds read low 1 | locus YNR049C, strain mso1, active compounds read low 1.03 | locus YNR052C, strain pop2, active compounds read low 0.988 | locus YOL006C, strain TOP1, active compounds read low 0.743 | locus YOL012C, strain htz1 0.406 | locus YOL147C, strain pex11, active compounds read low 0.999 | locus YOR001W, strain rrp6, active compounds read low 1.06 | locus YOR061W, strain CKA2, active compounds read low 0.981 | locus YOR069W, strain VPS5, active compounds read low 1 | locus YOR070C, strain gyp1, active compounds read low 1.01 | locus YOR080W, strain dia2, active compounds read low 1 | locus YOR083W, strain WHI5, active compounds read low 0.984 | locus YOR106W, strain vam3, active compounds read low 0.955 | locus YOR136W, strain idh2, active compounds read low 1.02 | locus YOR144C, strain elg1, active compounds read low 1 | locus YOR184W, strain ser1, active compounds read low 1.1 | locus YOR231W, strain MKK1, active compounds read low 1.08 | locus YOR265W, strain rbl2, active compounds read low 1.03 | locus YOR270C, strain vph1, active compounds read low 1.07 | locus YOR290C, strain snf2, active compounds read low 0.988 | locus YOR316C, strain cot1, active compounds read low 0.987 | locus YPL051W, strain arl3, active compounds read low 0.969 | locus YPL078C, strain atp4, active compounds read low 0.991 | locus YPL106C, strain sse1, active compounds read low 0.949 | locus YPL240C, strain hsp82, active compounds read low 1.01 | locus YPL241C, strain CIN2, active compounds read low 0.996 | locus YPL256C, strain CLN2, active compounds read low 1.05 | locus YPR119W, strain clb2, active compounds read low 0.996 | locus YPR141C, strain kar3, active compounds read low 0.989 | locus YPR163C, strain tif3, active compounds read low 1.01 | locus YPR167C, strain met16, active compounds read low 1.01 | strain wtn01, active compounds read low 0.992
